Many of the other results were omitted from the sample, so hits are more common in it than they were.
TDP1 cell CPT – DT40-hTDP1 cell growth loss with CPT; chicken DT40 Tdp1-/-;hTDP1 cells + 20 nM CPT, ATP luminescence, 48 h; Potency, µM (top dose mostly 46.2 µM), actives largely listed as inhibitors; 420,000 compounds, 12% hits; AID 686979; further: nearly all actives have a fitted effect of over 55% in size
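Chicken DT40 Tdp1-/- cells stably complemented with human TDP1 were seeded at 400 cells/well in medium containing 20 nM camptothecin, exposed to pin-transferred compounds, and grown at 37 °C for at least 48 hr. Viability was read as ATP luminescence.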
12-LOX inh – inhibitors of human 12S-lipoxygenase ALOX12 | P18054 | purified 12hLO, xylenol orange hydroperoxide absorbance | Potency, µM (series often up to 108 µM), hits mostly inhibitors | 580,000 compounds, 1.1% hits
Target sequence (P18054 whole entry, looked up): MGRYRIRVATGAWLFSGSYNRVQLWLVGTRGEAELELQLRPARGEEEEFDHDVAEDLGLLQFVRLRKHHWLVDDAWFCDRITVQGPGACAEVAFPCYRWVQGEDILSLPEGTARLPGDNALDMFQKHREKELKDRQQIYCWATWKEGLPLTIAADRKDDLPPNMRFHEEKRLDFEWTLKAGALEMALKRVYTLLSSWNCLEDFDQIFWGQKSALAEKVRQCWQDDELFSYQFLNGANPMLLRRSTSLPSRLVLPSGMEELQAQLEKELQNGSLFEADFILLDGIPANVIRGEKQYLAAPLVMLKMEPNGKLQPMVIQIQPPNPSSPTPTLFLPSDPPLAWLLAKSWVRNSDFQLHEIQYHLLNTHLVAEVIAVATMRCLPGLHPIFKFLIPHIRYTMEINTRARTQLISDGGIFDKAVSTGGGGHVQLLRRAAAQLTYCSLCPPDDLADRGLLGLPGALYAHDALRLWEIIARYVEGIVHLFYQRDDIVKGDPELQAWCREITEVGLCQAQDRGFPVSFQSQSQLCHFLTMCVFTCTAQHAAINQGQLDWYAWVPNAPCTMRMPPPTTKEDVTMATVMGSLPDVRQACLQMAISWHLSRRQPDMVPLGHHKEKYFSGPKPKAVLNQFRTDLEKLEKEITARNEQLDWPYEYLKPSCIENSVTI
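Hydroperoxide product was detected by ferrous iron/xylenol orange as the 573 to 405 nm absorbance ratio. Arachidonic acid at 40 uM (final) was turned over for 30 min at room temperature by 150 nM human 12hLO, pH 7.0 Hepes buffer, after 15 min compound preincubation.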
IL1B secr inh – inflammasome signaling inhibition, IL-1 beta readout. THP-1 LPS/ATP IL-1B secretion, AlphaLISA, 16 h; hits give low values. activity change, % at 57.5 µM. 360,000 compounds, 4.7% hits. AID 743279; in the data active means activity change below about -50%; inconclusive means mostly about -30% to -49%
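Secreted IL-1B measured by AlphaLISA bead assay after 16 h compound exposure of THP-1 cells; compounds (final up to 57.5 uM) added 1 h before LPS (250 ng/mL) and ATP (1.25 mM) stimulation; lower signal means less secretion.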
HT1080 IDH1KD tx – toxicity to HT-1080 IDH1 knockdown cells (counter line) | HT-1080 IDH1 knockdown viability, ATP luminescence, 48 h | Potency, µM (doses to about 46.1 µM), actives largely listed as cytotoxic | 360,000 compounds, 2% hits | AID 686971
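CellTiter-Glo luminescence after 48 h compound exposure at 37 degrees C of IDH1-knockdown HT-1080 cells in 5% FBS RPMI. %Activity scaled between DMSO wells and cell-free media wells, with curves fitted and assigned curve classes.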
DT40 TDP1 no CPT – qHTS for Inhibitors of human tyrosyl-DNA phosphodiesterase 1 (TDP1): qHTS in cells in absence of CPT; AID 686978, 2013; Potency, µM (series often up to 46.2 µM), most hits filed as inhibitors; 420,000 compounds, 15% hits; DT40 Tdp1-/- hTDP1 cells, no CPT, ATP luminescence, 48 h; further: nearly all actives have a fitted effect of over 55% in size
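Growth of hTDP1-complemented DT40 Tdp1-knockout cells is measured by ATP luminescence after at least 48 hr compound exposure at 37 °C, with DMSO substituting for the 20 nM CPT used in the parallel screen.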
HT1080-NT tox – kills 2HG-producing HT-1080-NT fibrosarcoma cells; AID 686970; Potency, µM (top dose mostly 46.1 µM), hits mostly cytotoxic; HT-1080-NT fibrosarcoma viability, CellTiter-Glo ATP luminescence, 48 h; 360,000 compounds, 1.6% hits;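 further: NT is the 2HG producing partner of a matched IDH1 knockdown line; nearly all actives have a fitted effect of over 55% in size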
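Toxicity toward the 2HG-producing NT line was scored as %Activity, normalised to DMSO and no-cell wells, from CellTiter-Glo luminescence after 48 hours' treatment.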
A number is an active result; – = inactive; ? = inconclusive; · = no result given; ! = not active in a repeat. Unless noted, the call rests on the fitted dose curve; in most records, active means well fitted curve in the direction sought with a large enough effect; inconclusive means small, poorly fitted or top-dose-only effect, or another doubt; inactive means no such curve, though single readings can be large; an effect the other way counts as inactive or inconclusive.

SMILES	TDP1 cell CPT	12-LOX inh	IL1B secr inh	HT1080 IDH1KD tx	DT40 TDP1 no CPT	HT1080-NT tox
CCc1ccc(OCC(=O)N/N=C(\C)c2ccc(O)cc2O)cc1	7.31µM	–	–	?	2.59µM	–
C/C(=N\Nc1nc2c(s1)CCCC2)c1ccccc1	16.4µM	–	–	?	14.6µM	?
COc1ccccc1C(=O)N1CCC2(CC1)CC(=O)Nc1ccccc1O2	·	–	·	·	·	·
CCCCC(=O)O[C@]1(C(=O)CO)[C@@H](C)C[C@H]2[C@@H]3CCC4=CC(=O)C=C[C@]4(C)[C@@]3(F)[C@@H](O)C[C@@]21C	·	–	·	·	·	·
COc1ccc(S(=O)(=O)Nc2nc3ccccc3nc2NCc2ccc(C)cc2)cc1	·	–	·	·	·	·
COc1ccc(CNCc2cc(C)c(OC)cc2C)c(OC)c1	15µM	?	-63	?	12µM	?
COc1ccc(NC(=O)CSc2nc3ccccc3nc2N2CCCC2)cc1	?	–	–	–	?	–
COc1ccc(-n2c(C)cc(C(=O)COC(=O)Cc3n[nH]c(=O)c4ccccc34)c2C)cc1	12µM	–	–	?	9.2µM	?
Cc1cc(OCCN2CCN(S(=O)(=O)c3ccccc3F)CC2)ccc1C(C)C	20.6µM	–	–	–	16.4µM	–
COc1ccccc1CNc1cc(-c2ccoc2)ncn1	–	?	·	·	–	·
O=C(Nc1c(C(=O)Nc2ccccc2)cnn1-c1ccccc1)c1ccco1	–	–	–	–	–	–
COc1ccc(CCNC(=O)c2ccccc2N(C)S(=O)(=O)c2ccccc2)cc1	–	–	–	–	–	–
CC(=O)Nc1cccc(C(=O)/C=C/c2ccc(Br)cc2)c1	3.3µM	–	-107	–	4.6µM	?
O=C(O)c1ccc(/C=C2\SC(=S)N(Nc3ccccc3)C2=O)cc1	–	–	–	4.61µM	–	?
CCOc1ccc2c(c1)C(C)=CC(C)(C)N2C(=O)Nc1ccccc1	5.8µM	·	–	–	25.9µM	–
C/C(=N\NC(=O)c1ccc(Cl)c(Cl)c1)c1cccc(NC(=O)C(C)C)c1	–	–	–	–	–	–
CCN(C(=O)Cn1nc(Cc2ccncc2)c2ccccc2c1=O)c1cc(C)ccc1C	·	–	·	·	·	·
c1cn2c(NC3CCCCC3)c(-c3ccc(N4CCOCC4)cc3)nc2cn1	·	–	·	·	·	·
Cc1cc(Cl)c(Cl)cc1S(=O)(=O)NCCCO	·	–	·	·	·	·
Cc1ccc(/C=C(/C#N)S(C)(=O)=O)cc1	·	–	·	·	·	·
Cc1nn(CC(=O)NC(C)c2ccccc2)c(=O)c2ccccc12 (configuration not stated)	–	–	–	–	–	–
Cc1ccc(C)c(N(CC(=O)Nc2ccccc2C(=O)NCc2ccco2)S(=O)(=O)c2ccccc2)c1	?	–	–	–	16µM	–
CCc1ccc(N2CSC3=C(C#N)C(c4cccs4)CC(=O)N3C2)cc1 (configuration not stated)	?	·	–	–	16µM	–
CC1CCC(C(C)C)C(OCC(O)CNC(C)C)C1 (configuration not stated)	23µM	–	–	–	?	–
CCCc1nc2ccccc2n2c(-c3cccc(C)c3)c3c(=O)n(C)c(=O)n(C)c3c12	?	?	·	·	8.2µM	·
Cc1ccc(-n2c(C)cc(C=C3C(=O)N(C)C(=O)N(C)C3=O)c2C)cc1	–	–	–	–	–	–
CCc1ccc(CC2S/C(=C(\C#N)C(C)=O)NC2=O)cc1 (configuration not stated)	1.6µM	?	–	?	2.3µM	–
COc1ccc(C(=O)NCC(c2ccco2)S(=O)(=O)c2ccc(F)cc2)cc1 (configuration not stated)	?	–	·	·	?	·
COC(=O)c1c(SC)nc2ccccc2c1OCc1ccc(C)cc1C	?	?	·	·	26µM	·
